AmpC no deterg: qHTS Inhibitors of AmpC Beta-Lactamase (assay without detergent); P00811; AmpC nitrocefin hydrolysis, absorbance 480 nm, 0.0001% Triton; Potency, µM (highest dose often 57.1 µM), for inactives: at the top dose activity change, negative = inhibition, most hits filed as inhibitors; 330,000 compounds, 0.52% hits;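 also: plate controls were no compound for no effect and no enzyme for full effect; nearly all actives have a fitted effect of over 20% in size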
Target sequence (P00811 whole entry, looked up): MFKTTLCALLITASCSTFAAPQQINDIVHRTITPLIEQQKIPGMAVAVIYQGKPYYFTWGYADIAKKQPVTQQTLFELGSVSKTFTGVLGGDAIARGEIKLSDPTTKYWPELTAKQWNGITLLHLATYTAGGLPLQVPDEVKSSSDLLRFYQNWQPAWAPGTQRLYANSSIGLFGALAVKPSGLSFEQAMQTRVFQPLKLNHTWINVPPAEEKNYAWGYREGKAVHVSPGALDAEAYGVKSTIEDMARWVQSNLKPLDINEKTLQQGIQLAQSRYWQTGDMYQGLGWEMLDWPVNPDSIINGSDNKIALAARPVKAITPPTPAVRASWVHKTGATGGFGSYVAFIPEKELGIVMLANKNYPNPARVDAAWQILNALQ
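AmpC (5.3 nM in the dispensed reagent) in 20 mM phosphate pH 7.0 with 0.01% (detergent screen) or 0.0001% Triton X-100 was preincubated with compounds for 15 min at room temperature. Nitrocefin was then added from an 800 uM solution, and hydrolysis was followed at 480 nm.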
Pf growth 48h: Primary qHTS for delayed death inhibitors of the malarial parasite plastid, 48 hour incubation; Potency, µM (titrated, usually from 28.7 µM), for inactives: at the highest dose activity change, negative = inhibition, actives largely listed as inhibitors; P. falciparum luciferase growth in erythrocytes, 48 h; 310,000 compounds, 5.9% hits; also: % is scaled to controls: 0 for no effect and ±100 for the full control effect
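A one-generation exposure of luciferase-tagged malaria parasites in RPMI 1640/Albumax erythrocyte culture, 37 C and 5% CO2. Inhibition is inferred from decreased luminescence after adding detection reagent.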
Pf growth 96h: Primary qHTS for delayed death inhibitors of the malarial parasite plastid, 96 hour incubation; P. falciparum luciferase reporter growth, 96 h; Potency, µM (top dose mostly 28.7 µM), for the others: at the top dose activity change, negative = inhibition, most hits filed as inhibitors; 320,000 compounds, 6.9% hits; AID 504834, 2011; also: % is scaled to controls: 0 for no effect and ±100 for the full control effect
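Two parasite generations (96 h, 37 C, 5% CO2) of compound exposure in infected erythrocytes (0.05% parasitemia, 2% hematocrit). Luciferase-reporter P. falciparum; decreased luminescence indicates inhibited growth, aimed at apicoplast-acting delayed death.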
AmpC detergent: qHTS Inhibitors of AmpC Beta-Lactamase (assay with detergent); 370,000 compounds, 0.041% hits; AID 485294, 2010; AmpC hydrolysis of nitrocefin, absorbance 480 nm, 0.01% Triton; P00811; Potency, µM (top dose mostly 114 µM), for inactives: at the top dose activity change, negative = inhibition, most hits filed as inhibitors;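 also: 0% = no-compound wells and -100% = no-enzyme wells; nearly all actives have a fitted effect of over 25% in size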
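AmpC (5.3 nM in the dispensed reagent) in 20 mM phosphate pH 7.0 with 0.01% (detergent screen) or 0.0001% Triton X-100 was preincubated with compounds for 15 min at room temperature. Nitrocefin was then added from an 800 uM solution, and hydrolysis was followed at 480 nm.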
SARS PLP yeast: qHTS of Yeast-based Assay for SARS-CoV PLP | Potency, µM (doses to about 32.9 µM), for the others: top-dose activity, positive = growth rescue, usual class: activators | S. cerevisiae expressing SARS-CoV PLpro, growth rescue | AID 485353, 2010 | 330,000 compounds, 0.19% hits; calls by dose curve; also: 0% is about no effect; nearly all actives have a fitted effect of over 55% in size
Sm TGR inh: qHTS Assay for the Inhibitors of Schistosoma Mansoni Peroxiredoxins. purified TGR, DTNB reduction, TNB absorbance 405 nm. Potency, µM (doses to about 114 µM), for the others: top-dose activity change, negative = inhibition, usual class: inhibitors. 360,000 compounds, 3% hits. Schistosoma mansoni thioredoxin glutathione reductase (TGR), Q962Y6; also: % is scaled to controls: 0 for no effect and ±100 for the full control effect; nearly all actives have a fitted effect of over 60% in size
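Kinetic colorimetric format: TGR-catalysed, NADPH-driven DTNB reduction monitored via TNB absorbance. Enzyme dispensed at 20 nM; compound exposure 15 min at room temperature before reaction start.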
The depositor's hits bear a star; ? = inconclusive; nt = no result shown; ! = a repeat was not active; [ ] = another dose, or the depositor's remark. Hits are enriched below; roughly 12% of the tested compounds scored in any of these assays. Unless noted, calls follow the shape of the dose curve; as a rule, active = well fitted curve in the direction sought with a large enough effect; inconclusive = small, poorly fitted or top-dose-only effect, or another doubt; inactive = no such curve, though single readings can be large; an effect the other way counts as inactive or inconclusive. Potency is read from the fitted curve at half-maximal effect.

SMILES | AmpC no deterg | Pf growth 48h | Pf growth 96h | AmpC detergent | SARS PLP yeast | Sm TGR inh
COc1cc(NC(=O)CN2C(=O)COc3ccc(S(=O)(=O)NC4CCCC4)cc32)cc(OC)c1 | nt | nt | nt | 15.2% | nt | 0.6%
CN(CCO)C(=O)c1ccc(-c2nn(C)c(=O)c3ccccc23)cc1 | -5.7% | 9.0% | 5.7% | 7.9% | 0.6% | 1.5%
CCOC(=O)C1=C(C)NC(SCC(=O)O)=C(C#N)C1c1ccco1 (centres undefined) | -22.8% | 16.3% | 3.5% | ? | -5.1% | -8.7%
CC(C)(C)NC(=O)C(c1ccncc1)N(C(=O)C1CSC(=O)C1)c1ccccc1 (centres undefined) | -2.1% | 8.0% | -2.6% | 0.5% | 0.0% | 11.5%
Cc1ccc(S(=O)(=O)Nc2ccc3c(c2)nc(CCN2CCCC2)n3C)cc1 | 68.6% | ? | ? | 0.9% | -0.7% | 1.3%
COC(=O)c1ccc(C2c3[nH]c4ccccc4c3C[C@H]3C(=O)N(C4CCN(Cc5ccccc5)CC4)CC(=O)N23)cc1 (some centres undefined) | 132.7% | 4.65µM* | 3.29µM* | -0.7% | -0.1% | 4.4%
COC(=O)C1=CN(c2ccc(OC)cc2)C=C(C(=O)OC)C1c1ccc(C)c([N+](=O)[O-])c1 | -5.1% | 13.1µM* | 19.7% | -5.7% | 12.1% | -1.1%
COc1ccc(C(NC(=O)/C=C/c2ccco2)c2ccc(OC)c(OC)c2)cc1OC | 105.8% | -0.6% | ? | -7.5% | -1.5% | 8.91µM*
COC(=O)C1=C(C)N(Cc2ccccc2)C(=NCCc2c[nH]c3ccccc23)N[C@H]1c1cccc(F)c1 | -2.4% | nt | nt | nt | -6.6% | nt
O=C(Nc1ccc(S(=O)(=O)N2CCOCC2)cc1)c1cc(-c2cc(Cl)ccc2O)n[nH]1 | -22.7% | 0.828µM* | 1.31µM* | 10.7% | -0.1% | 14.8%
CC(C(=O)O)N1C(=O)c2ccccc2C1=O (centres undefined) | -9.0% | nt | -2.0% | ? | -7.3% | -14.1%
CCCS(=O)(=O)c1nc(S(=O)(=O)c2ccc(C)cc2)c(N2CCC(O)CC2)s1 | 62.7% | -5.8% | -9.6% | -10.1% | 0.2% | -6.0%
CCCCC(=O)Nc1nn(CC)c2nc3c(C)cccc3cc12 | -12.2% | nt | ? | -19.5% | 1.3% | -1.5%
COc1ccc(-n2c(-c3ccccc3F)nc3c(cnn3-c3ccc(C)cc3)c2=O)cc1 | nt | nt | nt | -0.7% | nt | 8.1%
Cc1cc(=O)[nH]c(SCC(=O)c2ccc(F)c(C)c2)n1 | -19.1% | ? | 0.262µM* | -3.2% | -2.5% | -30.1%
C[C@H]1CN=C(Nc2ccccc2)N1CCC1CCCC1 | 2.2% | 0.4% | 0.2% | ? | -2.2% | -10.1%
CC(Oc1ccc(Cl)cc1Cl)c1nc(-c2ccc(NC(=O)c3cccnc3)cc2)no1 (centres undefined) | 56.2% | 3.29µM* | 9.3% | -12.2% | -3.1% | -4.2%
O=C(CSc1ccc(-c2ccco2)nn1)Nc1ccccc1F | -30.6% | 6.2% | -28.7% | -1.8% | -1.9% | 14.1µM*
CC(C)c1ccccc1NC(=S)NCC1(N(C)C)CCCCC1 | -3.1% | ? | ? | 1.7% | -9.0% | -4.0%
O=C(CC(c1ccccc1)c1ccccc1O)N1CCCC1 (centres undefined) | -9.7% | 0.9% | nt | ? | -2.7% | -9.9%
CC(=O)c1cc(-c2ccccc2)n(CC(=O)Nc2cccc(C)c2)c1C | 14.1µM* | ? | -23.4% | ? | 5.6% | 7.7%
O=c1[nH]n(-c2ccc(Cl)cc2)c(=O)c(Cl)c1Cl | -29.0% | -1.5% | 32.5% | 0.1% | 1.6% | 7.08µM*
CCOc1ccc(CNC(=O)Nc2ccccc2)cc1 | -13.2% | 11.2%[0.00184 µM] | 27.2% | -0.1% | -1.8% | 0.0%
OC(CNCc1ccco1)Cn1c2ccc(Br)cc2c2cc(Br)ccc21 (centres undefined) | -11.8% | nt | 0.294µM* | -8.8% | -6.7% | 0.0%
COc1ccc(/C=N/Nc2cc(C)nc(-n3nc(C)cc3C)n2)cc1 | 140.2% | 1.47µM* | ? | ? | ? | 1.1%
SMILES | AmpC no deterg | Pf growth 48h | Pf growth 96h | AmpC detergent | SARS PLP yeast | Sm TGR inh
Cc1nn2c(NCCCn3ccnc3)cc(C(C)C)nc2c1-c1ccccc1 | 131.7% | 2.08µM* | 8.28µM* | -1.1% | 0.1% | 8.5%
Cc1cc(C)n(-c2ccc(C(=O)Nc3cccc(S(=O)(=O)N4CCCC4)c3)cc2)n1 | -9.1% | -31.8% | 10.4µM* | -10.5% | -4.2% | 3.8%
COCCNC(=O)Cn1c(=O)n(-c2ccc(C)c(C)c2)c(=O)c2c3c(sc21)CCCCC3 | nt | nt | nt | 19.1% | nt | 0.5%
Cc1c(C#N)c2ccccc2n1CC(=O)NC(C)c1ccccc1 (centres undefined) | -19.4% | 2.94µM* | nt | ? | 8.1% | -17.3%
C=CC[C@@H]1C=C[C@H](O/N=C/[C@@H](NS(=O)(=O)c2ccc(C)cc2)[C@H](C)/C=C/CC(=O)OC)[C@@H](CO)O1 | 57.2% | 9.9% | -27.1% | ? | -10.5% | -17.8%
CCOCCCn1c(=NC(=O)c2cccs2)c(C#N)cc2c(=O)n3ccccc3nc21 | 40.0% | 4.65µM* | 10.4µM* | -1.2% | 1.0% | -13.5%
CNC(=S)Nc1ccc(Nc2ccccc2)cc1 | -27.7% | 44.4% | 82.9% | -11.2% | 8.5% | -26.6%
COCCCNC(=O)CCCCn1c(=O)c2ccccc2n(CC(=O)Nc2ccc(C)cc2C)c1=O | nt | nt | nt | 1.2% | nt | -10.2%
COC(=O)c1ccc(-n2c(C)cc(C(=O)CCl)c2C)cc1 | -20.9% | ? | -16.1% | -0.9% | -4.3% | 4.47µM*
COc1ccc(CNC(=O)c2cnc(N3CCCC3)nc2C)cc1 | nt | nt | nt | 0.3% | nt | -1.5%
CN1CCN(c2sc(S(C)(=O)=O)nc2S(=O)(=O)c2ccc(Cl)cc2)CC1 | 18.2% | ? | 11.7µM* | -0.5% | 4.6% | -1.6%
COc1cc(NC(=O)CSCC(=O)Nc2cc(OC)cc(OC)c2)cc(OC)c1 | -30.1% | 0.4% | 54.2% | -4.9% | 1.5% | 4.4%
Cc1cccc(NCCC(=O)c2ccc(Br)cc2)c1 | -25.4% | 13.2% | 33.9% | 0.9% | -16.7% | 5.62µM*
O=C(Nc1cc(C(F)(F)F)cc(C(F)(F)F)c1)Nc1cnn(-c2ccc([N+](=O)[O-])cc2)c1C(F)(F)F | -22.8% | 1.85µM* | ? | 6.9% | -0.3% | -2.2%
O=C(C1CCN(S(=O)(=O)c2ccccc2)CC1)N1CCCCCC1 | 10.9% | 3.9% | ? | -5.4% | -1.0% | -20.0%

Screens: PubChem, National Center for Advancing Translational Sciences (NCATS)
